Assay outcomes from PubChem BioAssay.
Pf Dd2 growth: Plasmodium falciparum Dd2 growth inhibition; P. falciparum Dd2 growth, SYBR Green, 72 h; Potency, µM (titrated, usually from 28.9 µM), most hits filed as inhibitors; 4.3% of 120,000 active; active = well fitted inhibition curve with a large enough effect; also: nearly all actives have a fitted effect of over 65% in size
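Infected erythrocytes (Dd2, 0.3% parasitemia, 2.5% hematocrit final) are added to compound in RPMI-1640/Albumax II medium, grown 72 h at 37C in low oxygen, then lysed with saponin/Triton-X containing SYBR Green and read by fluorescence.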
Each line names hits and unclear results; the compound was inactive in the other large screens. The entries come from a sample that favours hits as a whole.

COc1cccc(C2CCN(Cc3cn(-c4ccccc4)nn3)C2)c1OC (configuration not stated)	Pf Dd2 growth 13µM
COCCC(=O)N1CCC(N2C(=O)C3(CCCCC3)C2c2ccccc2)CC1 (configuration not stated)	none
COc1ccc(Cl)cc1NC(=O)NCCc1noc(C)n1	none
COCCn1cc(CN2CCc3ccccc3C2)ccc1=O	none
Cc1ccc(-c2nc3sc(CCNC(=O)c4ccco4)c(C)n3n2)cc1	none
Cn1ccnc1C(=O)N1CCCCCNC(=O)[C@H]2C[C@H](C(=O)N3CCc4ccccc4C3)C[C@H]21	none
Nc1nc(C2CC(N)C2)cc(N2CCN(CC(=O)N3CCCCC3)CC2)n1 (configuration not stated)	none
Cn1cc(CN[C@@H]2C[C@H](CO)[C@@H](O)[C@H]2O)c2ccccc21	none
COc1ccc(-c2c(C)c3ccc(O)c(CN4CCOCC4)c3oc2=O)cc1	Pf Dd2 growth 8.91µM
O=C(COc1ccccc1)Nc1ccc(-c2nnc3n2CCCC3)cc1	Pf Dd2 growth 10µM
O=C(CCCc1ccccc1)Nc1ccnn1C1CCN(C(=O)CCN2CCCC2=O)CC1	none
COc1ccc(NC(=O)c2c(NC(=O)COc3ccc(Cl)cc3)sc3c2CCCCC3)cc1	Pf Dd2 growth 3.2µM
COc1cccc(-c2cc(C3CCN(C(=O)c4ccccc4Br)CC3)[nH]n2)c1	none
COC[C@H]1CCCN1C(=O)C[C@@H]1O[C@H](CNS(=O)(=O)c2ccccc2)[C@@H](O)[C@H]1O	none
CC(C)c1ccc(CN2CC(CNC(=O)C3CCOCC3)C3(C2)CN(c2ccccc2)C3)cc1 (configuration not stated)	none
O=C(c1cnc2c(c1)N([S+](=O)([O-])c1cccnc1)CCC2)N1CCCC[C@@H]1c1ccccc1	none
CCS(=O)(=O)Nc1ccc(C2(C(=O)NCc3ccc4c(c3)OCO4)CCCCC2)cc1	Pf Dd2 growth 11.2µM
CC(C)CN1CCN(C(=O)c2ccc3c(c2)C(O)CCCCCN3C)CC1 (configuration not stated)	none
CN1C(=O)CCC2(CNC(=O)c3ccccc3)CCC=C12 (configuration not stated)	none
Cc1nc(-c2ccc(C)c(S(=O)(=O)N3CCC(C(=O)Nc4ccc(Cl)cc4)CC3)c2)no1	Pf Dd2 growth 11µM
COc1ccccc1NC(=O)c1c(NC(=O)c2ccccc2Cl)sc2c1CCC2	none
O=C(Nc1cccc(-n2cccn2)c1)C1CCCN1C(=O)c1ccsc1 (configuration not stated)	none
CN1C(=O)CCC2(CNC(=O)c3ccccc3)CCCC=C12 (configuration not stated)	none
COCCN1CCOC2(CCN(C(=O)c3ccc(Oc4ccccc4)cc3)CC2)C1=O	none
CCn1cc(C(=O)N2CCC3(CC2)CN(C2CCC2)CC3CO)cn1 (configuration not stated)	none
CC(C)CCNC(=O)C1CCCN(Cc2cccnc2)CCC(=O)NCC1 (configuration not stated)	none
COCCNC(=O)[C@@H]1C[C@H](Oc2ccccc2)CN1C(=O)c1nn(C)c2ccccc12	none
COc1ccc([C@@H](NC(=O)c2scc3c2OCCO3)C2CC(O)C2)cn1 (some centres not stated)	none
COCCNC(=O)[C@@H]1C[C@H](Oc2ccccc2)CN1C(=O)c1ncoc1-c1cccc(C)c1	none
CCCN(CCC)C(=O)CSc1nc2ccccc2c(=O)n1Cc1ccco1	Pf Dd2 growth 11µM
COCC(=O)N1CCN(S(=O)(=O)c2ccccc2)C[C@H]1C(=O)N[C@@H](CC1CCCCC1)C(N)=O	none
CC1=C[C@@H](CN2CCN(c3cnccn3)CC2)[C@H](C(C)C)C[C@H]1Cc1nnc(-c2ccc([N+](=O)[O-])cc2)o1	none
Cn1ccnc1C(O)C1CCN(C(=O)Cc2c[nH]c(=O)n(C)c2=O)CC1 (configuration not stated)	none
CCNc1ncc(C(=O)NC2CC(c3nnc(CO)n3CC)C2)cn1 (configuration not stated)	none
C#CCNC(=O)c1cc(-c2ccc(Cl)cc2Cl)c2cccn2n1	none
CN1[C@@H](CCC(=O)NCc2cccnc2)CNC(=O)[C@@H]2[C@H]1CCN2Cc1nc2ccccc2n1C	none
COc1ccc(-c2nnc3ccc(N4CCN(c5ccccn5)CC4)nn23)nc1	Pf Dd2 growth 13µM
O=C(c1noc2c1CCCC2)N1CCOc2ccc(CN3CCN(c4ccccn4)CC3)cc2C1	none
CCOc1ccccc1CN(C)C(=O)CN1CC(c2ccccc2)CC1=O (configuration not stated)	none
N#Cc1ccc(C(=O)Nc2ccc3ncnc(N4CCCCC4)c3c2)cc1	none
O=C(NCc1ccc(F)cc1F)c1cc2n(n1)CC(c1ccc3c(c1)OCO3)OC2 (configuration not stated)	none
CN(CCSc1ccccc1)C(=O)C1CC(=O)N(Cc2ccncc2)C1 (configuration not stated)	none
CC(=O)Nc1cccc(NC(=O)Cc2csc(COc3cccc(C)c3)n2)c1	none
O=C(O)c1ccc2c(c1)N(S(=O)(=O)c1ccccc1F)CC2	none
Cc1ccc(C(C)C)c(OCC(=O)Nc2cc(-c3nc4ccccc4[nH]3)ccc2C)c1	Pf Dd2 growth 6.31µM
Cc1ccc(-c2nc(C(=O)NCc3ccc(F)cc3)no2)cc1	none
COCc1nc(C2CCCN(C(=O)Nc3cc(C)ccc3C)C2)no1 (configuration not stated)	none
COCC(=O)N[C@H]1C[C@@H](Cc2cc(CO)on2)C1(C)C	none
O=C(C1CCOC1)N1CCc2onc(C(c3ccccc3)c3ccccc3)c2C1 (configuration not stated)	none
Clc1ccc(CN2CCc3nc(Nc4ccc5c(c4)OCCO5)ncc3C2)cc1	none
O=C1CC2(CCN(Cc3cccc(-c4ccccc4)c3)C2)C(=O)N1 (configuration not stated)	none
CCc1ccc2nc(N(Cc3cccnc3)C(=O)c3ccc(C#N)cc3)sc2c1	Pf Dd2 growth 8.91µM
CCNC(=O)CCc1c(C)nn(-c2ccccc2)c1Oc1ccccc1F	none
Cc1nn(-c2ccc(C(C)(C)C)cc2)c(C)c1[C@@H]1C=C[C@@H](NC(=O)Nc2ccccc2)C1	none
COc1cccc(CNC(=O)c2ccc(Cn3c(SCc4ccccc4)nc4cccnc43)cc2)c1	Pf Dd2 growth 10µM
COc1ccc(CN[C@H]2[C@H](O)[C@@H](N3CCCCC3)[C@@H]3OC[C@H]2O3)cc1	none
COC(=O)CCNC(=O)C1CN(S(=O)(=O)c2ccccc2)CC12CCCCC2 (configuration not stated)	none
COc1cccc(NC(=O)CC2Oc3ccccc3NC2=O)c1 (configuration not stated)	none
CCC1=C(C(=O)OC)C(c2cccc(OC)c2OC)N2C(CC(=O)NC3CC3)=CSC2=N1 (configuration not stated)	none
CCN(CC)C(=O)CC[C@@H]1CNC(=O)[C@@H]2C[C@H](NC(=O)Nc3ccccc3)CN12	none
COC1CN(c2cccc(F)c2)C12CCN(C(=O)CC1CCCCC1)CC2 (configuration not stated)	Pf Dd2 growth 8.9µM
COc1ccc(OC)c(-c2nc(CN3CCCC(C(C)(C)O)C3)c(C)o2)c1 (configuration not stated)	none
Cn1nc2n(c1=O)CCN(C1CCSCC1)CC2	none
